Source: PubChem BioAssay AID651610 (Broad Institute, 2012)
Among all 360,000 compounds or so, about 3,900 (1.1%) were called active.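 How the source made its calls: active means mean replicate inhibition score of at least 50 and every replicate individually at or above 50; inconclusive means only one of the two criteria met; inactive means mean below 50 and not all replicates reaching 50.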 What follows is part of a selection rich in actives, with near analogues and random picks from the rest.

Test: blockers of JRFL envelope-mediated fusion – HeLa-JRFL effector, CEM21 target cells, luciferase, primary screen (AID 651610);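 further: 0% = plate neutral controls and 100% = maraviroc near 300 nM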
Conditions: HeLa-JRFL Env/CEM21 cell fusion, stronger effect = higher value; at 16.7 µM unless noted
In the case of `CS(=O)(=O)Nc1ccc2c(c1)[C@@H]1C[C@H](CC(=O)NCc3cc(F)ccc3F)O[C@@H](CO)[C@@H]1O2`, the inhibition is reported as 18.1% (inactive). For `CCCCOCCCNC(=O)C[C@@H]1C[C@@]2(C(=O)OCC)CCCC=C2N(CCC2=CCCCC2)C1=O`, the inhibition was 34.4% [at 12.3 µM] (inactive). With `C[C@@H]1CN([C@H](C)CO)C(=O)c2cc(C#CC3(O)CCCC3)cnc2O[C@H]1CN(C)C(=O)C1CCC1` the inhibition was 1.03% (inactive). For `C[C@H](CO)N1C[C@H](C)[C@H](CN(C)S(=O)(=O)c2cn(C)cn2)Oc2ccc(NS(=O)(=O)c3ccccc3)cc2C1=O`, the inhibition was 2.2% (inactive). With `CSc1nnc(NC(=O)c2nc(S(=O)(=O)Cc3ccc(C)cc3)ncc2Cl)s1` the inhibition was 73.8% [at 12.3 µM] (active). In the case of `CCOC(=O)[C@]12CCC=C1N(CCC1=CCCCC1)C(=O)[C@H](CC(=O)NCc1ccc(C)o1)C2`, the inhibition is reported as -8.89% [at 12.3 µM] (inactive). In the case of `Cc1ccccc1-c1cnc2c(c1)C(=O)N([C@H](C)CO)C[C@H](C)[C@@H](CN(C)C(=O)c1ccccc1)O2`, the inhibition is reported as -8.15% (inactive). For `O=C1c2cccnc2C(Nc2ccc(S(=O)(=O)N3CCCCCC3)cc2)N1Cc1ccccc1` (stereo not drawn), the inhibition was 75.5% [at 12.3 µM] (active). With `Cc1noc(C)c1NC(=O)N[C@H]1CC[C@H](CC(=O)N2CCCCC2)O[C@@H]1CO` the inhibition was 4.43% (inactive). For `CN(C)CC(=O)N[C@H]1CC[C@H](CCNC(=O)C2CCCCC2)O[C@H]1CO`, the inhibition was -245% (inactive). In the case of `COC(=O)[C@]1(Cc2ccccc2)N[C@H](CN(C)S(=O)(=O)c2ccc(F)cc2)[C@@H]2C(=O)N(Cc3ccccc3)C(=O)[C@@H]21`, the inhibition is reported as 31.6% [at 12.3 µM] (inactive). In the case of `COc1ccc(NC(=O)Nc2ccc3c(c2)CC(=O)N([C@H](C)CO)C[C@H](C)[C@H](CN(C)S(=O)(=O)c2ccc(OC)cc2)O3)cc1`, the inhibition is reported as 42.7% (inactive). In the case of `CN1CCN(C(=O)C[C@H]2CC[C@@H](NC(=O)c3ccc4c(c3)OCO4)[C@H](CO)O2)CC1`, the inhibition is reported as -2.25% (inactive). With `C[C@@H]1CN([C@H](C)CO)C(=O)c2cc(C#CC3CCCC3)cnc2O[C@@H]1CN(C)C(=O)C1CCC1` the inhibition was -5.58% (inactive). In the case of `Cc1cc2nnc(SCC(=O)N3CCN(c4ccccc4)CC3)n2c(N)n1`, the inhibition is reported as -38.7% [at 12.3 µM] (inactive). In the case of `COc1ccc(C(CNC(=O)COc2ccc([N+](=O)[O-])cc2)N2CCCCC2)cc1` (stereo not drawn), the inhibition is reported as 1.73% [at 12.3 µM] (inactive). With `C[C@H](CO)N1C[C@H](C)[C@@H](CN(C)S(=O)(=O)c2ccccc2F)Oc2ncc(C#Cc3ccccc3F)cc2C1=O` the inhibition was 17.5% (inactive). With `Clc1ccc2c(c1)C1=C(C(c3ccncc3)O2)C(c2ccc(Br)cc2)n2ncnc2N1` (stereo not drawn) the inhibition was 74.5% [at 12.3 µM] (active). With `Cc1ccccc1S(=O)(=O)N[C@H]1CC[C@@H](CCn2cc(Cc3ccccc3)nn2)O[C@H]1CO` the inhibition was 0.428% (inactive). For `C[C@H](O)C#Cc1cnc2c(c1)C(=O)N([C@H](C)CO)C[C@@H](C)[C@H](CN(C)CC1CCCCC1)O2`, the inhibition was -6.75% (inactive). With `Cc1noc(C)c1S(=O)(=O)N(C)C[C@@H]1OCCCC[C@@H](C)Oc2ccc(NC(=O)c3ccccc3)cc2C(=O)N([C@H](C)CO)C[C@H]1C` the inhibition was -129% (inactive). In the case of `CC1CCN(C(=O)c2cc3nc(C4CC4)cc(C(F)(F)F)n3n2)CC1`, the inhibition is reported as 12.6% [at 12.3 µM] (inactive). In the case of `COC(=O)[C@H](CC(C)C)NS(=O)(=O)c1c(F)cccc1F`, the inhibition is reported as -17.9% [at 12.3 µM] (inactive). With `CCN(C[C@H]1N[C@@](Cc2ccccc2)(C(=O)OC)[C@H]2C(=O)N(Cc3ccccc3)C(=O)[C@@H]12)C(=O)c1ccc(C)cc1` the inhibition was -47.2% [at 12.3 µM] (inactive). In the case of `C[C@@H]1CN([C@H](C)CO)C(=O)c2cc(C#CC3CCCCC3)cnc2O[C@@H]1CN(C)C(=O)NC1CCCC1`, the inhibition is reported as 10.8% (inactive). In the case of `Cc1ccc(NC(=O)c2nc[nH]c2C(=O)N[C@@H](CCCCNC(=O)OC(C)(C)C)C(=O)OC(C)(C)C)cc1`, the inhibition is reported as 32.1% [at 12.3 µM] (inactive). In the case of `C[C@H]1CN([C@@H](C)CO)C(=O)CCCn2nncc2CO[C@H]1CN(C)Cc1ccccc1`, the inhibition is reported as -11.7% (inactive). For `O=C(N[C@@H]1CC[C@H](CCn2cc(-c3ccccn3)nn2)O[C@@H]1CO)c1ccccc1`, the inhibition was 12.1% (inactive). For `COc1ccc(Cl)cc1NC(=O)CN(C)C(=O)CCCc1c[nH]c2ccccc12`, the inhibition was 75.6% [at 12.3 µM] (active). For `Cn1cccc1Cc1nnc(SCC(=O)NCCc2ccccc2)n1-c1ccc(F)cc1`, the inhibition was 16% [at 12.3 µM] (inactive). For `S=C(c1ccc(-c2ccccc2)o1)N1CCCCC1`, the inhibition was -140% [at 12.3 µM] (inactive). In the case of `COc1ccc(C(N)c2csc(NC(=O)Nc3cccc(C(F)(F)F)c3)n2)cc1` (stereo not drawn), the inhibition is reported as 18.1% [at 12.3 µM] (inactive). In the case of `C[C@@H]1CCCCO[C@@H](CN(C)Cc2ccncc2)[C@@H](C)CN([C@@H](C)CO)C(=O)c2cc(NC(=O)Nc3ccc(F)cc3)ccc2O1`, the inhibition is reported as -4.96% (inactive). For `COc1ccc(NC(=O)N(C)C[C@H]2Oc3ccc(NC(=O)NC(C)C)cc3CC(=O)N([C@H](C)CO)C[C@H]2C)cc1`, the inhibition was 2.47% (inactive). In the case of `NC(c1csc(NC(=O)Nc2cccc(C(F)(F)F)c2)n1)C1CCCCC1` (stereo not drawn), the inhibition is reported as 61% [at 12.3 µM] (active). For `COc1ccc(CNCCCNCc2ccc(OC)c(OC)c2)cc1OC`, the inhibition was -12.6% [at 12.3 µM] (inactive). With `CCOC(=O)C1=C(CN2CCc3ccccc32)NC(=O)NC1c1ccc(Cl)cc1` (stereo not drawn) the inhibition was 58% [at 12.3 µM] (active). For `COc1ccc(CN(C)C[C@H]2Oc3c(NC(=O)Nc4ccccc4)cccc3C(=O)N([C@@H](C)CO)C[C@@H]2C)cc1`, the inhibition was 6.99% (inactive).
